As usually defined, the inhibition is the change of the read-out against control, counted positive when it falls.

In ChEMBL document CHEMBL1961873, “Compounds: GSK PKIS; Assays: Nanosyn kinase panel” (2012) one finds inhibition data, which are given here for 17 molecules.

The target of test [1] is Mitogen-activated protein kinase kinase kinase kinase 4 (Homo sapiens) (UniProt O95819). To be noted: at 1 µM.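 Note: reported figure is an averaged inhibition value.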
Test [2] has as its target Dual specificity mitogen-activated protein kinase kinase 1 (Homo sapiens) (UniProt Q02750). To be noted: at 0.1 µM.
Test [3] has the same target. To be noted: at 1 µM.
The target in test [4] is Misshapen-like kinase 1 (Homo sapiens) (UniProt Q8N4C8). To be noted: at 0.1 µM.
Test [5] shares this target. The settings on record: at 1 µM.
For test [6], the target named is T1, Serine/threonine-protein kinase 4 (Homo sapiens) (UniProt Q13043).
T1 sequence (whole entry): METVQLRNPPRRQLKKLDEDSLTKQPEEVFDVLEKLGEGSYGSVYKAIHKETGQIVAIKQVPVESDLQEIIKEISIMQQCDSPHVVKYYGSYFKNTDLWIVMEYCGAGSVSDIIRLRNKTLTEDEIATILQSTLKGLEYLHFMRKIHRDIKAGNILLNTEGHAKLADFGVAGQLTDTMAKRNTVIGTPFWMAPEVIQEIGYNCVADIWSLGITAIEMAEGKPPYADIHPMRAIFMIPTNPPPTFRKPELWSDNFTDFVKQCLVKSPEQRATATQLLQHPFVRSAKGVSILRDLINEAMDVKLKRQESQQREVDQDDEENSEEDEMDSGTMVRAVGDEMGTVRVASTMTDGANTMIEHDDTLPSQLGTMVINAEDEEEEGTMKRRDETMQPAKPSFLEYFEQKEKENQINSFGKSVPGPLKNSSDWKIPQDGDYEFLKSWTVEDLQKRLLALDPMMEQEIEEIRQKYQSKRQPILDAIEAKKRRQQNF
To be noted: at 0.1 µM.

Test [7] addresses T1, Serine/threonine-protein kinase 4 (Homo sapiens). To be noted: at 1 µM.
Test [8] concerns the target T2, Serine/threonine-protein kinase 3 (Homo sapiens) (UniProt Q13188).
T2 sequence (whole entry): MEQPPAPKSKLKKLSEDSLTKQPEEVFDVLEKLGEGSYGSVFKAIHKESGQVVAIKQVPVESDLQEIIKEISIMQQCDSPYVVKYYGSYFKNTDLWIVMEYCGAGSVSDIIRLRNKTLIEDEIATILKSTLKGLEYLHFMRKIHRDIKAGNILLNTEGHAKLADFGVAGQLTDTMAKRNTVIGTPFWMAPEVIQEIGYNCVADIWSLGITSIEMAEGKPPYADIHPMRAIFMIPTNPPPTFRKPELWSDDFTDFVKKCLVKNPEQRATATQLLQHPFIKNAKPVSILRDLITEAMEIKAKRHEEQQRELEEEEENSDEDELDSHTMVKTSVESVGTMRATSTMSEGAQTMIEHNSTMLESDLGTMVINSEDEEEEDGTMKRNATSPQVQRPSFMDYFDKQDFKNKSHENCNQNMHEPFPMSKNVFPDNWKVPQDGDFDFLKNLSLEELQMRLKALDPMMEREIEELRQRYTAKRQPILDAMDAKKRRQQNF
To be noted: at 0.1 µM.

Test [9] has as its target T2, Serine/threonine-protein kinase 3 (Homo sapiens). The settings on record: at 1 µM.
The target in test [10] is Serine/threonine-protein kinase 26 (Homo sapiens) (UniProt Q9P289). The settings on record: at 0.1 µM.
Sequence of Serine/threonine-protein kinase 26 (Homo sapiens) (Q9P289 2-416 limits assumed): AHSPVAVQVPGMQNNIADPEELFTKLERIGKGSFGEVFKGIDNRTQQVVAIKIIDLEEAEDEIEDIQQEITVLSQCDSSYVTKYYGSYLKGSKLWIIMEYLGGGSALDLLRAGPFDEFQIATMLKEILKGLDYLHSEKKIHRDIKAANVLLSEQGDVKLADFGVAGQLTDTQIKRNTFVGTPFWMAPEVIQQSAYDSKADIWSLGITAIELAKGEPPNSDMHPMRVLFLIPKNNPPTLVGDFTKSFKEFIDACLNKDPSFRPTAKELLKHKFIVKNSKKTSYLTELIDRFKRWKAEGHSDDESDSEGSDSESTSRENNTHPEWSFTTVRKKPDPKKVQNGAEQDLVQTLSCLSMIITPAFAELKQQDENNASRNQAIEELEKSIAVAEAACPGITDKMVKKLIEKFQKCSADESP

Sequence of Dual specificity mitogen-activated protein kinase kinase 1 (Homo sapiens) (Q02750 whole entry): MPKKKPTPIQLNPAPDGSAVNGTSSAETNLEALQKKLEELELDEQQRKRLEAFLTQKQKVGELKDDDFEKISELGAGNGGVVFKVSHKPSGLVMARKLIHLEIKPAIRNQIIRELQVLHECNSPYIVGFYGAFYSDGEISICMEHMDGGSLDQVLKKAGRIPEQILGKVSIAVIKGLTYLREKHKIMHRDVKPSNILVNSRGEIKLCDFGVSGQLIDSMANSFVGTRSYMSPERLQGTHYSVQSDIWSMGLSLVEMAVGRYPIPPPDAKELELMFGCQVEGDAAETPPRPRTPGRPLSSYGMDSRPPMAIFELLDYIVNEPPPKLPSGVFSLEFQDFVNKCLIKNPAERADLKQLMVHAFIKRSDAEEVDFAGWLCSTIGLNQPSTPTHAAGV
Sequence of Mitogen-activated protein kinase kinase kinase kinase 4 (Homo sapiens) (O95819 2-1239 limits assumed): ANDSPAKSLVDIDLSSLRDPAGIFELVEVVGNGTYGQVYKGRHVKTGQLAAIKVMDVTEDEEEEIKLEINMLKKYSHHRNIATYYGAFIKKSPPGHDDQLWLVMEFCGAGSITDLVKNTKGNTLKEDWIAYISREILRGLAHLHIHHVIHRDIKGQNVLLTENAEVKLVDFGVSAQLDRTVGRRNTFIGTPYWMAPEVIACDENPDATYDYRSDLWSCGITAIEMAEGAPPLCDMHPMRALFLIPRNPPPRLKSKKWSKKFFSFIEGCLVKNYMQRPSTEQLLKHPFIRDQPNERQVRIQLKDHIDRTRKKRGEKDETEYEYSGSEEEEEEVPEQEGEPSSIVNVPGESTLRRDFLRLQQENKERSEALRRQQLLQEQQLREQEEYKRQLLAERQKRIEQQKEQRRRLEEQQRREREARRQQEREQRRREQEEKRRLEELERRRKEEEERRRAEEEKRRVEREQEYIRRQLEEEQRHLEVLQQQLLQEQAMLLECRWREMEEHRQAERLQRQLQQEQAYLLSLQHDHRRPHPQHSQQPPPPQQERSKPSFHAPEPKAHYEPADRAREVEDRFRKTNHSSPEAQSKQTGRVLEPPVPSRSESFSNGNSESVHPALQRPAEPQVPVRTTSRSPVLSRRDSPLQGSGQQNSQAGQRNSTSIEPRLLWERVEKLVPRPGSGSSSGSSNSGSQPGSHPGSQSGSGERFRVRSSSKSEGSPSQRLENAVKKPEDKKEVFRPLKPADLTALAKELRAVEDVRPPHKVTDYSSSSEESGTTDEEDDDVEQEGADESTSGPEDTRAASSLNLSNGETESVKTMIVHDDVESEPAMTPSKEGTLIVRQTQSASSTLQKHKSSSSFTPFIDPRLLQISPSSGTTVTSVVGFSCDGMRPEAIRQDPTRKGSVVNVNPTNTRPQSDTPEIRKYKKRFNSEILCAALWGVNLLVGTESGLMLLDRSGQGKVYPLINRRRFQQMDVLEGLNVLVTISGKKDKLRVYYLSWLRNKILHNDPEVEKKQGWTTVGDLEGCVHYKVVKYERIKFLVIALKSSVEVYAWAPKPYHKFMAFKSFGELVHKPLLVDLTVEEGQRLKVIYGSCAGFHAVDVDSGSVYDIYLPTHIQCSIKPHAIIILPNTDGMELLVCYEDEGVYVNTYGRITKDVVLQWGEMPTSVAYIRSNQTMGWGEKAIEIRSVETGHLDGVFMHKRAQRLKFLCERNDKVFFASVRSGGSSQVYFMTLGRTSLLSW
Sequence of Misshapen-like kinase 1 (Homo sapiens) (Q8N4C8 whole entry, looked up): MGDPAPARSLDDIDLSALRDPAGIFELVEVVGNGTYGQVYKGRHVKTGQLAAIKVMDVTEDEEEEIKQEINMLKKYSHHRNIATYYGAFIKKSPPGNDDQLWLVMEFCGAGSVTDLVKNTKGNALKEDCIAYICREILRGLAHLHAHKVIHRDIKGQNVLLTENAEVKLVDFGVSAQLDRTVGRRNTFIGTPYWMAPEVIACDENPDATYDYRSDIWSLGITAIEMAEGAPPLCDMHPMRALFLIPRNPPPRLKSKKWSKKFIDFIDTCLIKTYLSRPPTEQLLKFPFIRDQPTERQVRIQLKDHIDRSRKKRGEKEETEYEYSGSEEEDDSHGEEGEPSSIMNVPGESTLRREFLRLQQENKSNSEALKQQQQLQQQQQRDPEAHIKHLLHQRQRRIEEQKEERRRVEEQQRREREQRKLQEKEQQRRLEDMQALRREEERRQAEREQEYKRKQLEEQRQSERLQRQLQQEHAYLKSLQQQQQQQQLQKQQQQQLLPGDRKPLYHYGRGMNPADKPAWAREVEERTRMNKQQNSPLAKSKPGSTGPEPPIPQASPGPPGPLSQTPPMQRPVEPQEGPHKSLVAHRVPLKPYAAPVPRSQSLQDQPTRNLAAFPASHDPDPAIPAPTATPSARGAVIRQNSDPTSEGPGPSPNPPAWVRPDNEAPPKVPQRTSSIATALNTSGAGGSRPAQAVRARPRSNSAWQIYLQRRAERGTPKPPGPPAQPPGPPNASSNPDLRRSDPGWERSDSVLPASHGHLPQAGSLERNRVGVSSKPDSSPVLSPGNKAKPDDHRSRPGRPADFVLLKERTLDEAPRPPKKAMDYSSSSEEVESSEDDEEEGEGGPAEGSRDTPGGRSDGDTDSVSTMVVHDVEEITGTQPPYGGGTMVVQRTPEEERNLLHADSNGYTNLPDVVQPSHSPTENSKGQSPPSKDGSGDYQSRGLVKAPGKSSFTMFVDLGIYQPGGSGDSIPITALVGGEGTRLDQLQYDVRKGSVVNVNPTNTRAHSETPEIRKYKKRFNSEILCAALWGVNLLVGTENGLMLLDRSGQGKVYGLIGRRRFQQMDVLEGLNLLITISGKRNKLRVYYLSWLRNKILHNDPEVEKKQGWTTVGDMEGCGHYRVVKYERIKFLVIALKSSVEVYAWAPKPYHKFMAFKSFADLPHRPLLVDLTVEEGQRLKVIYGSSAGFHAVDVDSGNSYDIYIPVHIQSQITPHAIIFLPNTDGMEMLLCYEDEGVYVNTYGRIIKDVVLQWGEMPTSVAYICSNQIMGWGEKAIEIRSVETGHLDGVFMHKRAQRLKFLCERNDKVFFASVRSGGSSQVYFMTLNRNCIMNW

As to `CNC(=O)c1cncc(/C=C/c2c(C)cccc2C)c1`, the inhibition in test [1] is 7.57%; in test [2], -0.07%; in test [3] it was 0.41%; in test [4] it was 1.75%; in test [5], 3.59%; in test [6] it was 2.23%. In addition, the inhibition in test [7] was determined as 3.51%; in test [8], 2.27%; in [9] it was 2.73%; in test [10], 0.91%.
Consider `COc1cc(Nc2ncc3c(C)nc(-c4cccc(C(F)(F)F)c4)n3n2)cc(OC)c1OC`, for which the inhibition came out at 34% in [1]; 4.45% in [2]; 10.7% in [3]; 10.5% in test [4]; 29.2% in test [5]; 7.12% in test [6]. The inhibition in [7] came to 17.8%; in test [8] it was 6.69%; in test [9], 13.2%; in test [10], 0.97%.
In the case of `COc1cc(N2CCN(C(C)C)CC2)ccc1Nc1nc(Nc2ccc(F)cc2C(=O)NC[C@@H](O)CO)c2cc[nH]c2n1`, the inhibition came to 13.6% in [1]; 6.5% in [2]; 5.77% in test [3]; 7.5% in [4]; 12% in test [5]; 4.86% in test [6]. Besides, the inhibition in test [7] was 6.99%; in [8], 6.36%; in [9] it was 7.9%; in test [10] it was -1.23%.
Turning to `NC(=O)c1cc(-c2ccncc2)cc(-c2ccccc2)c1N`, the inhibition in [1] stood at 32.3%; in test [2], 6.3%; in test [3] it was 5.89%; in [4], 11.2%; in [5], 26.1%; in test [6], 3.19%. Also, the inhibition was 6.8% in [7], 3.96% in [8], 3.58% in [9] and -0.07% in [10].
In the case of `COc1cc(C)c(N(C)C(=O)CN(C)C)cc1Nc1nc(Nc2cccc(F)c2C(N)=O)c2cc[nH]c2n1`, the inhibition in test [1] was determined as 4.77%; in [2], 2.7%; in test [3], 4.56%; in [4], 2.85%; in [5], 1.74%; in test [6] it was 4.57%. The inhibition in test [7] is 4.81%; in test [8], 5.2%; in test [9], 4.32%; in test [10], -0.43%.
Regarding `CCc1cccc(CC)c1/C=C/c1cncc(C(=O)NC)c1`, the inhibition in test [1] was 7.49%; in [2], 2.63%; in test [3], 2.68%; in [4], 3.66%; in test [5], 6.06%; in test [6] it was 5.37%. For the same molecule, the inhibition in [7] was 5.19%; in test [8], 5.6%; in test [9] it was 3.95%; in [10], -0.96%.
In the case of `C[C@@H](Oc1cc(-n2cnc3ccc(OCC4CCN(C)CC4)cc32)sc1C(N)=O)c1ccccc1Cl`, the inhibition in test [1] was found to be 11.6%; in test [2] it was 6.35%; in test [3], 5.61%; in [4] it was 6.3%; in [5] it was 10.1%; in test [6], 14.8%. For the same molecule, the inhibition in [7] is 56.7%; in test [8] it was 11.7%; in test [9], 39.7%; in [10], -8.39%.
In the case of `Fc1ccc(-c2ncn(C3CCNCC3)c2-c2ccnc(Oc3ccc4c(c3)OCO4)n2)cc1`, the inhibition in test [1] was 7.72%; in [2] it was 4.99%; in [3] it was 8.82%; in [4], 5.95%; in test [5], 12%; in test [6] it was 4.76%. The inhibition in test [7] was 8.51%; in test [8], 6.72%; in [9] it was 10.8%; in [10] it was -1.94%.
In the case of `COc1cc2ncn(-c3cc(OCCc4ccccc4)c(C(N)=O)s3)c2cc1OC`, the inhibition in test [1] was found to be 26.2%; in test [2], 3.24%; in test [3] it was 2.39%; in test [4] it was 5.52%; in test [5], 18.8%; in test [6], 2.99%. Further, the inhibition is 13.6% in test [7], 2.95% in [8], 11% in test [9] and -1.7% in test [10].
`COc1cc2ncn(-c3cc(OCc4ccccc4C(F)(F)F)c(C(C)=O)s3)c2cc1OC`: the inhibition in [1] was 8.16%; in [2], 3.88%; in test [3], 3.7%; in test [4], 5%; in [5], 8.55%; in test [6], 3.51%. Moreover, the inhibition was 3.86% in test [7], 3.42% in test [8], 7.42% in [9] and -0.47% in test [10].
Turning to `NC(=O)Cc1ccccc1Oc1nccc(-c2c(-c3ccc(F)cc3)ncn2C2CCNCC2)n1`, the inhibition in test [1] was 6.68%; in test [2], 2.01%; in test [3] it was 2.53%; in test [4], 4.37%; in [5], 6.95%; in [6] it was 1.4%. In addition, the inhibition is 3.79% in test [7], 2.69% in test [8], 4.24% in test [9] and -0.95% in test [10].
With `COC(=O)Nc1nc2ccc(Sc3ccc(NC(=O)Nc4cc(C(F)(F)F)ccc4F)cc3)cc2[nH]1`, the inhibition in [1] was 7.12%; in test [2], -0.42%; in [3], 0.12%; in [4], 0.07%; in [5], 0.67%; in test [6] it was 2.61%. The inhibition came to 3.26% in test [7], 2.16% in [8], 1.83% in test [9] and 1.18% in [10].
As to `O=C(Nc1n[nH]c2nc(-c3ccc(O)cc3)c(Br)cc12)C1CC1`, the inhibition was determined as 75.2% in [1]; 7.68% in test [2]; 8.1% in test [3]; 26.4% in [4]; 67.7% in test [5]; 5.36% in [6]. In addition, the inhibition in [7] worked out at 10.2%; in [8] it was 6.31%; in [9], 10.6%; in test [10], 4.96%.
`CCS(=O)(=O)c1ccc(OC)c(Nc2ncc(-c3ccccc3Cl)o2)c1`: the inhibition in [1] is 24.2%; in [2] it was -0.28%; in test [3] it was 0.4%; in test [4], 4.25%; in test [5], 22.4%; in test [6] it was 1.96%. The inhibition in test [7] was 5.89%; in [8] it was 1.11%; in [9] it was 2.6%; in [10] it was 1.19%.
For the molecule `Clc1ccc(CNc2nccc(-c3cnn4ncccc34)n2)cc1`, the inhibition in test [1] is 16.3%; in test [2], 0.08%; in test [3], 2.12%; in [4] it was 1.36%; in [5], 10.7%; in test [6], 3.22%. Moreover, the inhibition in [7] was 5.84%; in test [8], 2.53%; in test [9] it was 3.57%; in [10] it was -0.31%.
On to `CCC(=O)Nc1ccc(C)c(-c2ccc(C(=O)NCC3CC3)cc2)c1`, for which the inhibition came to 5.43% in [1]; 3.72% in test [2]; 2.87% in test [3]; 7.03% in [4]; 5.64% in test [5]; 2.76% in test [6]. Besides, the inhibition in [7] was 3.12%; in test [8] it was 3.02%; in test [9] it was 2.84%; in test [10], -1.82%.
For the molecule `COc1ccc2cc(-c3c(-c4ccncc4)nc(-c4ccc(S(C)(=O)=O)cc4C)n3C)ccc2c1`, the inhibition in [1] amounted to 14.8%; in test [2], 6.08%; in [3] it was 4.97%; in [4], 6.31%; in test [5] it was 13.9%; in test [6], 2.82%. For the same molecule, the inhibition in test [7] was 8.72%; in test [8], 4.72%; in test [9], 12.6%; in test [10] it was -0.63%.
